Records with an inconclusive call do not appear. A number with no mark means an inactive call. Calls of active or inactive are those of the source. Calls follow the shape of the dose curve; as a rule, active = well fitted inhibition curve with a large enough effect; inconclusive = small, poorly fitted or top-dose-only effect; inactive = flat fitted curve, though single readings scatter.
Experiment: P-glycoprotein substrates identified in KB-8-5-11 adenocarcinoma cell line, qHTS therapeutic library screen (AID 1346987); also: nearly all actives have a fitted effect of over 65% in size
Conditions: KB-8-5-11 (P-gp overexpressing) viability, CellTiter-Glo, 72 h; series mostly up to 44.5 µM; activity change, negative = cytotoxicity: at the top concentration
In short: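 Steps: plate 500 KB-8-5-11 cells/well in DMEM + 10% FCS (colchicine removed); pin compounds in dose-response; incubate 72 h, 37 degree C, 5% CO2; add CellTiter-Glo, 5 min; read luminescence.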
For C[C@@H]1CCC2C(C)(C)[C@H](O)CC[C@]2(C)[C@@]12Cc1c(O)cc3c(c1O2)CNC3=O (some centres undefined), the “activity change, negative = cytotoxicity” value was 9.38%. With C=CC1(C)C=C2C(=O)OC(=O)C3=C(CCCC3(C)C)C2(O)CC1 (centres undefined) the “outcome” value was “inactive”. With Cc1[nH]nc(C(F)(F)F)c1Cc1sc2c(c1C(=O)N1C[C@](C)(O)CO1)c(=O)n(C)c(=O)n2C(C)C the “activity change, negative = cytotoxicity” value was 7.5%. For COC(=O)C[C@H]1C(C)(C)[C@H](OC(C)=O)C2CC3=C4CC(=O)O[C@@H](c5ccoc5)[C@]4(C)CCC3[C@@]1(C)C2=O (some centres undefined), the “activity change, negative = cytotoxicity” value was -7.57% [at 17.3 µM]. In the case of C#CCN(Cc1cc2c(=O)n(C)c(CN3CCN(C)CC3)nc2cc1Cl)c1ccc(C(=O)NCc2cccnc2)cc1, the Potency was 0.259 µM (active). With C[C@H](C(=O)NC1CCCC1)N(C(=O)Cn1nnc(-c2ccc3c(c2)OCO3)n1)C1CCCCC1 the “activity change, negative = cytotoxicity” value was -20.8%. In the case of C/C=C1\[C@H](OC2OC(COC3OC(CO)C(O)C(O)C3O)C(O)C(O)C2O)OC=C(C(=O)OC)[C@H]1CC(=O)OCCc1ccc(O)cc1 (some centres undefined), the “activity change, negative = cytotoxicity” value was 1.76% [at 17.3 µM]. In the case of COc1cc2ncnc(Nc3ccc(F)c(Cl)c3)c2cc1NC(=O)/C=C/CN1CCCCC1, the Potency was 10.3 µM (active). For C=C1CCC2C(C)(C(=O)O)CCCC2(C)C1CC/C(=C\CO)CO (centres undefined), the “activity change, negative = cytotoxicity” value was 7.06%.

Source: PubChem BioAssay (NCATS)
% is scaled to controls: 0 for no effect and ±100 for the full control effect; potency is read from the fitted curve at half-maximal effect.
